# Assay results: article PMC4552634, “A New Set of Chemical Starting Points with Plasmodium falciparum Transmission-Blocking Potential for Antimalarial Drug Discovery” (PLoS ONE, 2015)
# In all, about 13,000 compounds went through this assay and about 3,200 (25%) showed an effect of 50% or more. The list shows a part of the results.
# System: P. falciparum stage V gametocytes
# Design: BacTiter-Glo ATP luminescence viability of purified stage V gametocytes in 384-well plates, per cent inhibition versus DMSO
# Conditions: 48 h, 5 µM; inhibitor
row,SMILES,% Inhibition [%]
1,CC(=O)N1N=C(c2ccc(Cl)cc2)Sc2c1nc(-c1ccccc1)n2C(C)=O [TCMDC-124899],80.4
2,Cc1[nH]c(C)c(-c2ccc(-c3cccc(C(F)(F)F)c3)nc2)c(=O)c1Br [TCMDC-135911],22.21
3,COc1ccccc1CCCON1C(N)=NC(N)=NC1(C)C [TCMDC-131723],17.71
4,CCCCC(CCCC)CN1C(=O)C(c2ccccc2)(c2ccccc2)N=C1N [TCMDC-136878],-47.08
5,Cc1ccc(NC(=O)c2ccc(CN3CCCN(Cc4cccc(C#N)c4)CC3)cc2)cc1F [TCMDC-136394],-18.71
6,O=C(Cn1c(CCc2cccc(F)c2F)nc(=O)c2cccnc21)N(Cc1ccc(-c2ccc(C(F)(F)F)cc2)cc1)C1CCN(C2CCOCC2)CC1 [TCMDC-136501],53.37
7,O=C(NCCc1ccc(Cl)c(Cl)c1)c1ccc(CNC(=O)c2ccc(O)c(-c3ccc(Cl)c(Cl)c3)c2)cc1 [TCMDC-140872],8.428
8,CCOC(=O)/C(=N\OC(C(=O)OC(C)(C)C)c1ccccc1)c1csc(NC(c2ccccc2)(c2ccccc2)c2ccccc2)n1 (stereo not shown) [TCMDC-131980],21.22
9,C[C@@H](COc1ccc(-c2ccccc2)cc1)CON1C(N)=NC(N)=NC1(C)C [TCMDC-124029],25.59
10,CCN(CC)CCCNc1nccc(N2CCc3ncnc(Nc4ccc(OCc5cccc(F)c5)c(Cl)c4)c3C2)n1 [TCMDC-135406],102.3
11,COc1ccc(-c2csc3ncnc(Cl)c23)cc1OC [TCMDC-125316],38.88
12,CCCC(C)NC(=O)C(N)Cc1cccc(I)c1 (stereo not shown) [TCMDC-141272],-22.86
13,COc1ccc(C2CCN(CCCCNC(=O)c3ccc(NC(=O)c4ccc(Cl)cc4)cc3)CC2)cc1Cl [TCMDC-138366],81.78
14,Cc1ccc2c(c1)nc(N)n2C[C@H](O)c1ccccc1 [TCMDC-138693],42.68
15,CN1CCN(c2ccc(-c3cc(-c4ccncc4)c(-c4ccc(Cl)c(O)c4)o3)cc2)CC1 [TCMDC-141308],9.946
16,Oc1cc(-c2nc(-c3ccccc3)[nH]c2-c2ccncc2)ccc1Cl [TCMDC-139660],-47.58
17,NC1CCN(Cc2cccc(-c3cccc(-c4nc5ccccc5[nH]4)c3)c2)C1 (stereo not shown) [TCMDC-133875],72.93
18,Cc1ccc(N2CCN(CCCCNC(=O)c3ccc(NC(=O)c4ccc(Cl)cc4)cc3)CC2)c(C)c1 [TCMDC-138507],8.523
19,CNCc1ccc(-c2ccc3ccnc(N)c3c2)cc1 [TCMDC-136789],95.61
20,Cc1ccc(N2CCN(C(=O)c3cccc(-c4cncc5nc(-c6ccco6)n(C)c45)c3)CC2)nc1 [TCMDC-134992],-10.32
21,Cc1noc(C)c1-c1cccc(CNCc2ccc(-c3ccc(-c4nc5ccccc5[nH]4)s3)cc2)c1.O=C(O)C(F)(F)F [TCMDC-133049],5.306
22,COc1cc(NCCCNCc2cn(S(=O)(=O)c3ccccc3)c3ccccc23)nc2ccccc12 [TCMDC-140214],73.5
23,COc1cccc2cc(C(=O)N[C@@H](CC(C)C)C(=O)N[C@H](C=NN3CCOC3=O)Cc3ccccc3)oc12 [TCMDC-136074],-0.683
24,O=C(CC(=O)C(F)(F)F)c1ccc2c(c1)OCO2 [TCMDC-125824],-11.59
25,CS(=O)(=O)Nc1ccc2[nH]cc(C3CCN(CC4CCC(NC(=O)/C=C/c5ccccc5Cl)CC4)CC3)c2c1 (stereo not shown) [TCMDC-139887],39.39
26,Cc1ccccc1-c1nc2c(CN3CCC(O)(c4ccccc4)CC3)c(O)ccc2[nH]1 [TCMDC-136533],40.24

row,SMILES,% Inhibition [%]
1,CCOc1ccc(/C=C/C(=O)Nc2cccc3c2CCN(C)C3)cc1 [TCMDC-139243],3.869
2,CCc1cn2c3c(cc(C(=O)N[C@@H](Cc4ccccc4)[C@H](O)CNC4CCC4)cc13)N(C)S(=O)(=O)CC2 [TCMDC-135674],32.1
3,COc1cccc(OC2CCN(C(=O)c3cc(C(C)(C)C)nn3Cc3ccccc3)CC2)c1 [TCMDC-134143],-6.866
4,CCCCNS(=O)(=O)c1ccc(NC(=O)c2cc([N+](=O)[O-])ccc2Cl)cc1 [TCMDC-124345],83.43
5,CC(=O)Nc1ccc(CN2Cc3ccc(NC(=O)Nc4ccc(Oc5ccccc5)cc4)cc3C2)s1 [TCMDC-141756],-76.53
6,CCNC(=O)N1CCN(c2nc(-c3ccccc3)nc(COC)c2Cc2ccc(C)cc2)CC1 [TCMDC-124783],37.5
7,COc1ccccc1N1CCN(C(C(=O)NCc2cccc(F)c2)c2ccc(C)cc2)CC1 (stereo not shown) [TCMDC-135502],14.65
8,CCOC(=O)c1sc(C(C)Nc2ccccc2)nc1-c1ccccc1 (stereo not shown) [TCMDC-135642],18.56
9,Cc1c(Cl)cccc1S(=O)(=O)Nc1cccc(CCN2CCC(N3CCCCC3)CC2)c1 [TCMDC-134064],56.09
10,Cc1cccc(Nc2nc(N[C@@H]3CCCNC3)nc3cc[nH]c(=O)c23)c1 [TCMDC-134835],-44.23
11,COc1c(C2CCN(CCCCNC(=O)c3ccc(-c4ccc(Cl)cc4)cc3)CC2)ccc2c1C(C)(C)CCC2(C)C [TCMDC-135482],91.33
12,O=C(Nc1ccccc1)Nc1cccc(-c2cc(CNCCc3ccccc3)sc2-c2ccncc2)c1 [TCMDC-135632],-27.66
13,Cc1cc(C2CCN(CCCCNC(=O)c3ccc(NC(=O)c4ccc(Cl)cc4)cc3)CC2)c(C)cc1OC(C)C [TCMDC-138309],96.15
14,CCCc1cccc(OC)c1OCCCON1C(N)=NC(N)=NC1(C)C [TCMDC-131338],-11.7
15,O=C(Nc1ccc(-n2ccc(C(F)(F)F)n2)cc1)c1cccs1 [TCMDC-125785],28.31
16,O=C(Cc1ccc[n+]([O-])c1)Nc1cccc(-c2cccc(-c3nc4cc(C(F)(F)F)ccc4[nH]3)c2)c1 [TCMDC-136990],-75.57
17,O=[N+]([O-])c1ccc(Nc2nc(N/N=C/c3cc(Cl)cc(Cl)c3O)nc(Nc3ccccc3)n2)cc1 [TCMDC-123854],16.66
18,COc1ccc2ccc(F)c(CC(=O)N3CCOC(CNCc4cccc(-c5ccc(F)cc5)n4)C3)c2n1 (stereo not drawn) [TCMDC-135026],-25.99
19,CCCCCCN1CCC(NCc2cccc([N+](=O)[O-])c2)CC1 [TCMDC-141205],32.34
20,Cc1onc(-c2ccccc2)c1-c1nc(NCCC(c2ccccc2)c2ccccc2)no1 [TCMDC-134203],3.551
21,CN(C)CC1CCCN1Cc1ccccc1-c1cnn(C)c(=O)c1Oc1ccc(F)cc1 (stereo not shown) [TCMDC-135098],10.73
22,NC1CCN(CCc2ccc(NS(=O)(=O)c3cccc4ccccc34)cc2)CC1 [TCMDC-134084],55.68
23,CN1CCN(c2cc(-c3cccc(C(F)(F)F)c3)nc(-c3ccncc3)n2)CC1 [TCMDC-125413],29.7
24,COc1cc2nc(NCCN3CCOCC3)n3nc(-c4ccccc4)nc3c2cc1OC [TCMDC-124407],-12.35
25,OC(CNCc1ccccc1OCc1ccccc1)c1cccc(C(F)(F)F)c1 (stereo not drawn) [TCMDC-140299],10.62
26,O=C(c1cccc(-c2ccc(-c3nc4cc(F)ccc4[nH]3)s2)c1)N1CCCCC1CN1CCC(O)C1 (stereo not drawn) [TCMDC-132343],-28.04

row,SMILES,% Inhibition [%]
1,O=C(Nc1ccc2c(c1)CCC2)c1cnc(N2CCN(c3ccncc3)CC2)c(Cl)c1 [TCMDC-134596],8.854
2,OC1CCCN(Cc2cccc(-c3ccc(-c4nc5ccc(C(F)(F)F)cc5[nH]4)cc3)c2)C1 (stereo not shown) [TCMDC-133814],-59.43
3,CC[C@H]1CN2CC[C@H]1C[C@H]2[C@H](O)c1cc(-c2cccc(Cl)c2)nc2ccc(OC)cc12 [TCMDC-141215],86
4,CN(C)CCNCc1ccc(-c2ccc(-c3nc4ccc(F)cc4[nH]3)cc2)cc1 [TCMDC-132681],40.34
5,COc1cc(Cl)c(C)cc1N(Cc1ccccc1-c1ccccc1)S(=O)(=O)c1ccc(C(F)(F)F)cc1 [TCMDC-141750],-7.334
6,Oc1ccc2c(c1NCC1CCCCC1)CCCC2 [TCMDC-138157],-18.15
7,O=C(Nc1cccc(Oc2ccccc2)c1)N[C@H]1CCN(Cc2ccc(OCCCN3CCCCC3)cc2)C1 [TCMDC-141785],106.3
8,COc1ccc2c(-c3ccccc3)noc2c1 [TCMDC-123782],15.72
9,O=C(N[C@@H](Cc1ccccc1)C(=O)NC1CCCCC1)c1ccc(O)c(-c2ccc(Cl)c(Cl)c2)c1 [TCMDC-140824],35.45
10,Clc1ccc2c(NCc3ccc4c(c3)OCO4)ccnc2c1 [TCMDC-125106],-11.41
11,CO/N=C(\C)c1ccc2c(c1)CCN(CCC1CCC(NC(=O)c3cccc(-c4noc(C)n4)c3)CC1)CC2 (stereo not drawn) [TCMDC-139923],19.53
12,Cc1cc(NC(=O)c2ccco2)ccc1OC1CCN(Cc2ccc(F)cc2)CC1 [TCMDC-133749],42.56
13,COc1ccc(C(=O)CCC(=O)N(Cc2ccc(-c3ccc(CNCCc4ccc(S(C)(=O)=O)cc4)cn3)cc2)C(C)CN(C)C)cc1F (stereo not drawn) [TCMDC-141512],102.4
14,CC(=O)Nc1ccc(C(=O)Nc2ccc(-c3cccc(-c4nc5ccc(C(F)(F)F)cc5[nH]4)c3)cc2)cn1 [TCMDC-136829],5.637
15,COc1ccc(CNCc2ccc(-c3ccc(-c4nc5cccc(C)c5[nH]4)cc3)cc2)cc1.O=C(O)C(F)(F)F [TCMDC-132720],-4.275
16,CN1CCCC(CN2CCN(Cc3cccc(-c4cccc(-c5nc6ccccc6[nH]5)c4)c3)CC2)C1 (stereo not shown) [TCMDC-133912],100.3
17,COc1ccc(CNC2Cc3ccccc3C2)cc1-c1ccc(OC)c(S(=O)(=O)NCCN2CCCC2)c1 [TCMDC-132251],107.6
18,COc1cc(C)nc2ccc(NC(=O)COCC(=O)Nc3ccc4nc(C)cc(OC)c4c3)cc12 [TCMDC-139461],62.71
19,O=C(Nc1ccc(I)cc1)Nc1ccc(Cn2ncc(N3CCCNCC3)c(Cl)c2=O)cc1 [TCMDC-133322],-17.85
20,CC(=O)c1c[nH]c2ccc(/C=C/C(=O)NC3CCC(CCN4CCc5ccc(C#N)cc5CC4)CC3)cc12 (stereo not drawn) [TCMDC-139781],8.041
21,Cc1cc2nc(-c3cc(-c4cccc(NS(C)(=O)=O)c4)cnc3N)[nH]c2cc1C [TCMDC-133558],-28.88
22,CN(C)CC(=O)Nc1ccc(-c2ccc3ccnc(N)c3c2)cc1 [TCMDC-133427],67.97
23,NCCNC(=O)c1ccc(-c2cnc3[nH]cc(-c4ccc(C(N)=O)cc4)c3c2)cc1 [TCMDC-132359],74.46
24,CCCCNC(=O)C1CCCN(C(=O)c2ccc(O)c(-c3ccc(Cl)c(Cl)c3)c2)C1 (stereo not drawn) [TCMDC-140887],-1.062
